Vaccinia Venus – inhibitors of vaccinia virus (Venus reporter) | Vaccinia virus Venus reporter expression, fluorescence | Potency, µM (top dose mostly 36.5 µM), for the others: at the highest dose activity change, negative = inhibition, most hits filed as inhibitors | 330,000 tested, 0.46% active; calls by dose curve; tested in A549 cells; further: potency means the concentration at half of the fitted maximal effect; nearly all actives have a fitted effect of over 30% in size
VACV mCherry inh – inhibitors of vaccinia virus infection (mCherry reporter signal); Vaccinia virus mCherry reporter infection, fluorescence; Potency, µM (doses to about 36.5 µM), inactives show at the top dose activity change, negative = inhibition, most hits filed as inhibitors; 310,000 tested, 0.63% active; AID 720579; calls by dose curve; tested in A549 cells; further: potency means the concentration at half of the fitted maximal effect; nearly all actives have a fitted effect of over 35% in size
HCMV antiviral – blocks human cytomegalovirus replication. HFF cells, HCMV-luciferase reporter, 72 h; active compounds read low. activity change, negative = inhibition, % at 57.5 µM. 410,000 tested, 4.5% active. AID 1259415; in the data active means activity change below about -60%; inconclusive means no clear call, values can overlap the other calls; inactive means above about -39%
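Two compound doses tested in HFFs infected with HCMV-luciferase, MOI 1 PFU/cell, 72 h at 37C. Lysate luminescence read with OneGlo; data normalized against buffer-only and 10uM Salinomycin inhibitor controls.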
LASV entry inh – Lassa virus entry inhibition | Lassa virus pseudotype entry inhibition, cell reporter | Potency, µM (titrated, usually from 37.9 µM), for the others: at the highest dose activity change, negative = inhibition, hits mostly inhibitors | 300,000 tested, 1.2% active | AID 540256; calls by dose curve; tested in HEK293 cells; further: potency means the concentration at half of the fitted maximal effect; nearly all actives have a fitted effect of over 50% in size
Marburg entry inh – inhibitors of Marburg virus binding or cell entry. 300,000 tested, 1.8% active. Potency, µM (doses to about 37.8 µM), without a hit: top-dose activity change, negative = inhibition, usual class: inhibitors. Marburg virus pseudotyped entry inhibition, cell reporter; calls by dose curve; tested in HEK293 cells; further: potency means the concentration at half of the fitted maximal effect
HCV inh – blocks hepatitis C virus. Huh7.5.1 HCVcc-Cre infection, luciferase reporter, 44 h. Potency, µM (doses to about 41.8 µM), for the others: at the highest dose activity change, negative = inhibition, actives largely listed as inhibitors. 340,000 tested, 3.4% active; active means well fitted inhibition curve with a large enough effect; inconclusive means small, poorly fitted or top-dose-only effect, or another doubt; inactive means no such curve, though single readings can be large or run the other way; further: potency means the concentration at half of the fitted maximal effect
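Compounds are dispensed onto cells plated 4 h earlier at 1,000 per well, with HCVcc-Cre virus (about 0.5 moi) added next. Following 44 h of culture, luminescent signal is measured for 15 sec after 15 min with substrate at room temperature.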
Active calls of the source: *; i = inactive; ? = inconclusive; / = no result given; ! = not confirmed by another sample; [ ] = remark or other dose. Most compounds without a hit are left out; they make up all but 7.8% or so of the library. On the % scale 0 is the no-effect control and ±100 the full control effect.

SMILES | Vaccinia Venus | VACV mCherry inh | HCMV antiviral | LASV entry inh | Marburg entry inh | HCV inh
COc1cccc(NC(=O)C2CCN(Cc3cnn(-c4ccccc4)c3-n3cccc3)CC2)c1 | / | / | -19 | ? | ? | 11µM*
CCC1Oc2ccccc2N(CC(=O)NCc2cc(OC)ccc2OC)C1=O (centres undefined) | -8% | -4% | -24 | 0%[46.1 µM] | / | /
CCOc1ccc(NC(=O)CN(C)C(=O)CC2CCCCC2)cc1OCC | / | / | -68* | / | / | ?
CCn1c(C(=O)NCc2cc(Br)ccc2OC)cc2oc3ccccc3c21 | -1% | 7% | ? | / | 2.8µM* | /
Cc1onc(-c2ccccc2)c1C(=O)NC(=S)NNC(=O)c1ccccc1O | ? | ? | -70* | ? | 3.2µM* | ?
COc1ccc(-c2noc([C@@H]3O[C@H](CO)[C@H](O)[C@H](O)[C@H]3O)n2)cc1OC | -2% | 22% | 26 | / | / | /
CCOC(=O)c1cc2c(ccn2-c2ccc(F)cc2)n1CC(=O)N1CCN(C(=O)c2ccco2)CC1 | -1% | -2% | -21 | 9.2µM* | 3% | ?
COc1ccc(C(=O)NCCCn2ccnc2)cc1[N+](=O)[O-] | / | / | -23 | / | / | 9%
Cc1ccc(C(NC(=O)C2CCN(CCCOc3ccccc3)CC2)c2ccccn2)cc1 (centres undefined) | -11% | -7% | -14 | / | / | /
Cc1ccnc2c(Cl)ccc(Cl)c12 | -9% | -11% | / | / | / | /
CC(=O)NC(C)c1cc(F)c2cccnc2c1O (centres undefined) | / | / | -9 | / | / | /
COc1ccccc1Oc1cn[nH]c1-c1ccc(O)cc1O | / | / | -66* | / | / | -21%
COc1ccc(OC)c(CCNC(=O)C(C)n2nc(C)c3c(C)n(-c4ccc(C)cc4)nc3c2=O)c1 (centres undefined) | -28%[7.34 µM] | -22%[7.34 µM] | -77*! | -16%[46.1 µM] | / | 2.8µM*
CC1(C)Cc2c(c(N3CCOCC3)nc3snc(N)c23)CO1 | -9% | -19% | -102* | -13% | -23% | ?
CCOC(=O)c1sc(N)c(C(=O)Nc2ccccc2OC)c1C | -27% | ? | 6 | 2.5µM* | ? | -29%
COc1ccc(C2c3[nH]c4ccccc4c3CCN2Cc2cccn2-c2ncccn2)cc1C (centres undefined) | -2% | -3% | -99* | ? | 7.1µM* | ?
CCC(=O)NC(c1ccc(OC)cc1)c1cc(Cl)c2cccnc2c1O (centres undefined) | ? | ? | 34 | 2.8µM* | 2.2µM* | 2.5µM*
COCCNC(=S)N1CCC(c2nc(-c3ccc(F)cc3)no2)CC1 | -21% | -11% | ? | ? | -5%[46.1 µM] | ?
CCN(CC)c1ccc(C(=O)N/N=C/c2ccccc2OC(F)F)cc1 | / | / | -36 | / | / | 11µM*
CN(Cc1ccccc1)C(=O)C1CCN(S(=O)(=O)c2ccc3c(c2)oc(=O)n3C)CC1 | -5% | -2% | -8 | -1%[46.1 µM] | 1%[46.1 µM] | /
c1ccc(Nc2nc(-c3ccccn3)cs2)cc1 | -27% | -29% | 143 | ? | ? | ?
Cc1ccc(-n2ncc3c(SCc4cccnc4)ncnc32)c(C)c1 | -18% | -28% | -84* | 2.8µM* | ? | 11µM*
CCCC12CN3CC(CCC)(CN(C1)C3c1ccccc1)C2=O (centres undefined) | 11% | -1% | 11 | -17%[46.1 µM] | / | /
COc1cccc(-n2ccnc2SCC(=O)Nc2c(C)cc(C)cc2C)c1 | -7% | -20% | -102* | -23%[46.1 µM] | / | /
C=CCOC(=O)C1=C(C)NC(SCC(N)=O)=C(C#N)C1c1ccc(C)cc1 (centres undefined) | / | / | 25 | / | / | -14%
SMILES | Vaccinia Venus | VACV mCherry inh | HCMV antiviral | LASV entry inh | Marburg entry inh | HCV inh
CC1(C(=O)NC2CCCCC2)Cc2ccccc2C(=O)N1Cc1ccc(Cl)cc1 (centres undefined) | -9% | -5% | -26 | / | ? | /
O=S1(=O)CCSC[C@@H](CNCc2ccco2)N1 | / | / | 1 | ? | / | /
CCOc1ccccc1NC(=O)c1c(NC(=O)c2cccc(C)c2)sc2c1CCCC2 | -1% | -13% | -85* | 13%[46.1 µM] | / | /
CCOCCn1ccc2c(OCC(=O)Nc3cc(OC)ccc3OC)cccc2c1=O | -12% | -21% | -37 | ? | ? | 8.9µM*
COc1ccc(-c2csc(CCn3nc(C)cc3C)n2)cc1 | -12% | -6% | -7 | ? | ? | ?
CCOC(=O)N1CCN(S(=O)(=O)c2cc(OCC(=O)NC3CCCCC3)c(C)cc2Cl)CC1 | / | / | -70* | 18% | ? | 6%
CC(=O)N1c2ccc(S(=O)(=O)N3CCN(c4cccc(Cl)c4)CC3)cc2CC1C (centres undefined) | -20% | -18% | 8 | -8%[46.1 µM] | -1%[46.1 µM] | /
